Assay results: PubChem BioAssay (NCI)
This is part of a sample that, as a whole, favours compounds with a hit. Of some 83,000 tested, about 20% had one in any assay.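 How to read the values: 0–100, growth inhibition (40 = 60% inhibited); 0, no net growth; -100 to 0, cell death (-40 = 40% of starting cells died; -100 = all dead).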 Calls of active or inactive are those of the source.

What follows are compounds tested on RPMI-8226 leukemia (assay: NCI-60 one-dose screen, 48 h (100 = growth as untreated, 0 = no growth, -100 = all killed)). Conditions: 10 µM unless noted.
Protocol: Growth inhibition of the RPMI-8226 human tumor cell line is measured as a screen for anti-cancer activity. Cells are grown in 96 well plates and exposed to the test compound for 48 hours. Compounds are tested at a single concentration, which is 10^-5 M for most compounds. The reported endpoint is percent growth (GI% or GIPRCNT), where numbers from 0 - 100% represent growth inhibition, and numbers from -100% - 0 represent cell death. For example, a value of 40 represents 60% growth inhibition. A value of 0 means no net growth occurred over the course of the experiment. A value of -40 indicates 40% of cells at the beginning of the experiment died by the end of the experiment. A value of -100 means all cells are dead at the end of the experiment.
NCI-60 Human Tumor Cell Lines Screen was performed using the standard one-dose NCI protocol, which is described in more detail at https://dtp.cancer.gov/discovery_development/nci-60/default.htm.
Compounds with GIPRCNT values below 10 were considered active. Activity score was based on GIPRCNT using the following formula: […]
Score is 0 for GIPRCNT values of 100 or above, 50 for GIPRCNT values of 0, and 100 for GIPRCNT values of -100.

Row | Compound | growth
1 | O=C(/C(=C/c1ccc([N+](=O)[O-])cc1)SCc1ccc(F)cc1)c1ccc(F)cc1 | -28.7% (active)
2 | C=C1C(=O)O[C@H]2[C@H]1CC/C(CNS(=O)(=O)c1cccc3ccccc13)=C\CC[C@@]1(C)O[C@@H]21 | -16.5% (active)
3 | O=S(=O)(NCCCNc1nccc(-c2c(-c3cccc(O)c3)nc3occn23)n1)c1ccc(Cl)cc1 | 81% (inactive)
4 | COc1ccc(/C=C/C(=O)Nc2cc(/C=C\c3cc(OC)c(OC)c(OC)c3)cc(OC)c2OC)cc1OC | 30.7% (inactive)
5 | CCCCCCOc1ccc(/C=N/Nc2cc(C)nc3ccc(Cl)cc23)cc1 | -35.3% (active)
6 | C#CCNC(=O)c1cccc2c1cc(C)n2-c1nc2c(c(NCc3ccccc3)n1)CCCC2 | 0.445% (active)
7 | NC(=NCc1ccccc1)C(N=Nc1ccccc1)C(=O)NCc1ccccc1 (stereo not given) | 90.9% (inactive)
8 | CCCC/C=N/NC(=S)NCc1ccccc1 | 97.6% (inactive)
9 | O=C(CCN1CCCC1)Nc1ccc2c(NCCCc3ccccc3)c3ccccc3nc2c1 | -36.6% (active)
10 | COc1cccc2c1c1nc3cc(C)c(C)cc3nc1n2CCN(C)C | -8.21% (active)
11 | COc1ccc2c(c1)C(=O)CC(c1ccccc1OC)O2 (stereo not given) | 105% (inactive)
12 | COc1ccc(OC)c(CCn2cncc2-c2c[nH]c3ccccc23)c1 | 45.6% (inactive)
13 | CN(C)CC(O)c1ccc(/C=C/c2ccc(Cl)cc2)cc1 (stereo not given) | -8.89% (active)
14 | COc1cc(C(=O)Nc2cc3c(cc2Oc2cc(C)cc(C)c2)C(=O)N(C)[C@@H](CC(=O)N(C)O)C(=O)N3)c(Br)c(OC)c1OC | -26.2% (active)
15 | O=S(=O)(NCCNc1nccc(-c2c(-c3cccc(O)c3)nc3occn23)n1)c1cccc(F)c1 | 97% (inactive)
16 | O=[N+]([O-])c1cc(Br)c2cccc3c2c1CC3 | 109% (inactive)
17 | O=S(=O)(NCCCNc1nccc(-c2c(-c3cccc(F)c3)nc3sccn23)n1)c1cccc2ccccc12 | 44.9% (inactive)
18 | CCCCCC(=O)Oc1ccc(/C(=C(/C)Cc2ccc(OC)cc2)c2ccc(OCCCN(C)C)cc2)cc1 | 82.7% (inactive)
19 | COc1cccc(-c2ccc3c(c2)NC(=O)/C3=C\c2ccc[nH]2)c1 | 17.5% (inactive)
20 | COc1ccc(C(=O)c2nc3ccccc3n2CC(=O)c2ccc(Cl)cc2)cc1 | -17.4% (active)

Row | Compound | growth
21 | C=C1C(=O)O[C@H]2[C@H]1CC/C(CNC(=O)/C=C/c1ccccc1)=C\CC[C@@]1(C)O[C@@H]21 | -10.5% (active)
22 | CCOC(=O)C1=C(C)NC(SCc2cc(=O)oc3ccc(F)cc23)=N[C@@H]1c1cccc2ccccc12 | 90.5% (inactive)
23 | CC(c1ccccc1)C(C(=O)c1ccccc1)c1ccccc1 (stereo not given) | 107% (inactive)
24 | CC(=O)[C@@H]1CC[C@]2(C(N)=O)CC[C@]3(C)[C@H](CC[C@@H]4[C@@]5(C)CCCNC(C)(C)[C@@H]5CC[C@]43C)[C@@H]12 | 61.7% (inactive)
25 | Cn1ccnc1C(=O)/C=C/c1ccc(CC(=O)Nc2ccc(Cl)cc2)cc1 | -7.76% (active)
26 | O=C(CCN1CCCC1)Nc1ccc2c(NCCc3ccccc3)c3ccccc3nc2c1 | -41.9% (active)
27 | O=C(c1nc2ccccc2[nH]1)C1C(c2ccc(Br)cc2)C2CC3CCCC[C@H]3N2[C@@]12C(=O)Nc1cc(Cl)ccc12 (stereo not given in full) | 17% (inactive)
28 | Cc1c(C(=O)NCCC(=O)NO)sc2ncnc(Nc3ccc(F)c(Cl)c3)c12 | 110% (inactive)
29 | COc1cc2nc(-c3ccc(C(F)(F)F)cc3)cc(OCCN3CCCCC3)c2cc1OC | 42.3% (inactive)
30 | CCNC(=O)Oc1ccc(/C(=C(\C)c2ccccc2)c2ccc(OCCCN(C)C)cc2)cc1 | 66.6% (inactive)
31 | CC1(C)CC(=O)C2=C(C1)N(c1ccc(F)cc1F)C(N)=C(C#N)C2c1cc(Br)ccc1F (stereo not given) | 80.6% (inactive)
32 | CCOc1ccc(Nc2nc(-c3ccc4c(c3)NC(=O)CO4)cs2)cc1 | 28% (inactive)
33 | CCCOc1ccc(/C=N/Nc2cc(C)nc3ccc(Cl)cc23)cc1 | -20.2% (active)
34 | CC(Sc1nc2sc3c(c2c(=O)n1-c1ccc(Cl)cc1)CCCC3)C(=O)Nc1nc(-c2ccc(Br)cc2)cs1 (stereo not given) | 102% (inactive)
35 | COc1ccc(C(=O)c2nc3ccccc3n2CC(=O)c2ccc(F)cc2)cc1 | 81.8% (inactive)
36 | COc1ccc(CCn2cncc2-c2c[nH]c3ccccc23)cc1 | 73.4% (inactive)
37 | COc1ccc(CNCCN2C(=O)c3ccc4c5c(ccc(c35)C2=O)C(=O)N(CCNCc2ccc(OC)c(OC)c2OC)C4=O)c(OC)c1OC | -25% (active)
38 | O=C(CCN1CCCC1)c1ccc([N+](=O)[O-])cc1 | 92.7% (inactive)
39 | O=C(Nc1ccc(F)cc1)Nc1ccc(NC(=O)c2cc(Cl)nc3ccccc23)cc1 | 26.5% (inactive)
40 | COC(=O)CNC(=O)[C@]12CCC(C)(C)C[C@H]1C1=CC[C@@H]3[C@@]4(C)Cc5c([nH]c6ccccc56)C(C)(C)[C@@H]4CC[C@@]3(C)[C@]1(C)CC2 | 77% (inactive)
